# Experimental data: ChEMBL document CHEMBL3988442, “University of Dundee, Small-Polar-MMV Screening Library” (2021)
# Target: T1, Methionyl-tRNA synthetase, putative (Leishmania donovani (strain BPK282A1)) (UniProt E9BF75)
# T1 sequence (whole entry): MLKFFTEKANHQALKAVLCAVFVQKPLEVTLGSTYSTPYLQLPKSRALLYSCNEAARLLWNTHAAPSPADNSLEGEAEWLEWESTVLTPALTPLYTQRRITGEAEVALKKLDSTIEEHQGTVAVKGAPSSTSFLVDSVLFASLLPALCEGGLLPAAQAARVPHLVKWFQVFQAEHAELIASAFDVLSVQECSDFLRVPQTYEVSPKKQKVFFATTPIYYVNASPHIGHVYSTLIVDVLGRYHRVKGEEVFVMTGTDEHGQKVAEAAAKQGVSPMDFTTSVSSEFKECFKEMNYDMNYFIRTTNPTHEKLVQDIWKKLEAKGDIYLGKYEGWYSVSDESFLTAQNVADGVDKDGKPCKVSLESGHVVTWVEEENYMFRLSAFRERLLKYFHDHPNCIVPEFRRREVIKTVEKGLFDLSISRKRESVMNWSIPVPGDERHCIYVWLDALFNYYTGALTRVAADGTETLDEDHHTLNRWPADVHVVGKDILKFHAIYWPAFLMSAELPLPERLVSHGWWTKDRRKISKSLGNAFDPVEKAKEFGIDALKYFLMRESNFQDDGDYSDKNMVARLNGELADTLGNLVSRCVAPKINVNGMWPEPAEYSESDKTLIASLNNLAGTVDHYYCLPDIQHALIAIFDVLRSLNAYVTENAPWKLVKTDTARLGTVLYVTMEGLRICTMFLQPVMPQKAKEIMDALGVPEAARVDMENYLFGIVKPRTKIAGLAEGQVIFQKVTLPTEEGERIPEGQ
# Test: Leishmania donovani Methionine tRNA synthetase (LdMetRS):v7. Dose response assay
# Format: functional
# Design: conc 80 nM, time 150 minutes
structure (smiles),measurement,setting,value
Cc1cc(C)n(C2=NC(NCCC(C)C)c3c(sc4c3CCCC4)N2)n1 (stereo not drawn),PXC50,MAX_EFFECT 4.798464491,< 4
same,PXC50,MAX_EFFECT 13.23763955,< 4
Cc1nc(N2CCNC(=O)CC2C)c2c(CC(C)C)csc2n1 (stereo not drawn),PXC50,MAX_EFFECT 4.918032787,< 4
same,PXC50,MAX_EFFECT 7.486631016,< 4
Cc1nc(N(C)CC(=O)N(C)C)c2c(-c3ccccc3)csc2n1,PXC50,MAX_EFFECT 5.289672544,< 4
same,PXC50,MAX_EFFECT 6.361323155,< 4
Cc1nc(N2CC(N3CCCCC3C)C2)c2ccsc2n1 (stereo not drawn),PXC50,MAX_EFFECT 5.319148936,< 4
same,PXC50,MAX_EFFECT 5.699481865,< 4
O=C(NCC1CCCCC1)c1cc(=O)c2cc(F)cc(O)c2o1,PXC50,MAX_EFFECT 5.56621881,< 4
same,PXC50,MAX_EFFECT 11.64274322,< 4
NC(=O)C1CN(c2nc(C3CC3)nc3sc4c(c23)CCCC4)CCO1 (stereo not drawn),PXC50,MAX_EFFECT 5.699481865,< 4
same,PXC50,MAX_EFFECT 7.446808511,< 4
CC(C)C[C@H](N)COc1ccc(Cl)cc1C(=O)c1ccccc1,PXC50,MAX_EFFECT 7.036247335,< 4
same,PXC50,MAX_EFFECT 9.316770186,< 4
CS(=O)(=O)N1CCN(c2ccc3ncc(C(=O)NC4CCCC4)cn23)CC1,PXC50,MAX_EFFECT 7.456140351,< 4
same,PXC50,MAX_EFFECT 9.895833333,< 4
FC1(F)CCN(Cc2ccccn2)CC12CCN(c1cnccn1)C2 (stereo not drawn),PXC50,MAX_EFFECT 7.476635514,< 4
same,PXC50,MAX_EFFECT 8.163265306,< 4
CC(C)C[C@H](N)CNc1cccnc1Oc1ccc(Cl)cc1,PXC50,MAX_EFFECT 7.660455487,< 4
same,PXC50,MAX_EFFECT 9.168443497,< 4
CS(=O)(=O)N1CCN(c2ccc3cnc(C(=O)NC4CCCC4)cn23)CC1,PXC50,MAX_EFFECT 8.333333333,< 4
same,PXC50,MAX_EFFECT 13.54166667,< 4
COc1cccc(-c2cc(C(F)(F)F)nc(N3CCOCC3)n2)c1,PXC50,MAX_EFFECT 8.510638298,< 4
same,PXC50,MAX_EFFECT 10.3626943,< 4
Cc1sc2nc(-c3cccs3)nc(NCCN3CCOCC3)c2c1C,PXC50,MAX_EFFECT 8.542713568,< 4
same,PXC50,MAX_EFFECT 8.5995086,< 4
Cc1nccn1CCCn1cncc1-c1ccc2c(c1)CCCN2C,PXC50,MAX_EFFECT 9.523809524,< 4
same,PXC50,MAX_EFFECT 19.43925234,< 4
CC(=O)NCCNc1nc(-c2cccnc2)nc2sc(C)c(C)c12,PXC50,MAX_EFFECT 9.574468085,< 4
same,PXC50,MAX_EFFECT 10.3626943,< 4
O=C(O)C1CCCN1c1nc(-c2ccc(Cl)c(Cl)c2)cc(C(F)(F)F)n1 (stereo not drawn),PXC50,MAX_EFFECT 9.660574413,< 4
same,PXC50,MAX_EFFECT 10.44386423,< 4
Cc1ccc(-c2cc(C(F)(F)F)nc(N3CCOCC3)n2)s1,PXC50,MAX_EFFECT 10.18276762,< 4
same,PXC50,MAX_EFFECT 14.09921671,< 4
CCOC(=O)N1CCN(c2nc(-n3nc(C)cc3C)nc3sc4c(c23)CCCC4)CC1,PXC50,MAX_EFFECT 10.41666667,< 4
same,PXC50,MAX_EFFECT 12.71929825,< 4
COCCN(Cc1cnn(C)c1)c1nc(C)nc2sccc12,PXC50,MAX_EFFECT 10.70496084,< 4
same,PXC50,MAX_EFFECT 11.48825065,< 4
COc1ccc(C(=O)[C@H]2C[C@@H]2CN(Cc2ccccn2)Cc2ccccn2)cc1,PXC50,MAX_EFFECT 11.1627907,< 4
same,PXC50,MAX_EFFECT 16.55011655,< 4
CN(c1ncnc2sccc12)C1CCCN(c2cccnn2)C1 (stereo not drawn),PXC50,MAX_EFFECT 11.26760563,< 4
same,PXC50,MAX_EFFECT 18.33333333,< 4
Nc1noc2ccc(-c3cnc4ccc(N5CCOCC5)nn34)cc12,PXC50,MAX_EFFECT 12.21374046,< 4
same,PXC50,MAX_EFFECT 20.61403509,< 4
COCCN(Cc1sccc1C)c1nc(C)nc2sccc12,PXC50,MAX_EFFECT 12.79373368,< 4
same,PXC50,MAX_EFFECT 17.23237598,< 4
CCOC(=O)c1sc2nc(C)nc(NC3CCCCC3)c2c1C,PXC50,MAX_EFFECT 13.06532663,< 4
same,PXC50,MAX_EFFECT 16.95331695,< 4
Cn1ncc2c(OCCO)nc(Nc3ccc(F)c(F)c3)nc21,PXC50,MAX_EFFECT 18.30188679,< 4
same,PXC50,MAX_EFFECT 21.91780822,< 4
O=C(c1ccc2ccc(N3CCN(CC4CC4)CC3)n2c1)N1CCCO1,PXC50,MAX_EFFECT 19.44444444,< 4
same,PXC50,MAX_EFFECT 22.0657277,< 4
CC(C)C[C@H](N)COc1ccccc1-c1ccccc1,PXC50,MAX_EFFECT 19.82942431,< 4
same,PXC50,MAX_EFFECT 21.32505176,< 4
CCC(CO)Nc1nc(CSc2ccccc2)nc2sc(C)c(C)c12 (stereo not drawn),PXC50,MAX_EFFECT 23.49726776,< 4
same,PXC50,MAX_EFFECT 24.06417112,< 4
CCc1cc2c(NC(C(=O)O)C(C)C)nc(-c3ccccc3)nc2s1 (stereo not drawn),PXC50,MAX_EFFECT 27.80748663,< 4
same,PXC50,MAX_EFFECT 31.69398907,< 4
CCc1ccc(CN(C)Cc2nc(N)c3c(C)c(C)sc3n2)cc1,PXC50,MAX_EFFECT 28.57142857,< 4
same,PXC50,MAX_EFFECT 30.4,< 4
Cc1nc(NC2CCCC2)c2c3c(sc2n1)CCCC3,PXC50,MAX_EFFECT 28.64583333,< 4
same,PXC50,MAX_EFFECT 30.70175439,< 4
CCN(CC)C(=O)CN(C)c1nc(C)nc2sc(-c3ccccc3)cc12,PXC50,MAX_EFFECT 23.46666667,< 4
same,PXC50,MAX_EFFECT 30.15873016,< 4
Fc1ccc(Nc2nc(-c3ccccn3)cs2)cc1,PXC50,MAX_EFFECT 22.79069767,< 4
same,PXC50,MAX_EFFECT 23.07692308,< 4
Cc1nc(N2CCN(c3cnccn3)CC2)c2c3c(sc2n1)CCCC3,PXC50,MAX_EFFECT 22.45989305,< 4
same,PXC50,MAX_EFFECT 25.13661202,< 4
